Results reported in the OligoGym collection.

Each sequence was assayed against APLNR (assay: pooled miR-30 sensor sort-seq; sequence = guide strand). Details: shRNA.
Note: reference of the scale not given here.

Row | Sequence | sensor-assay potency score (higher = more potent)
1 | TATCTGCTGACACACAGCCCAC | -1.74
2 | TAACAGGTCAGCATGATGGTGA | 0.0238
3 | TTCTCGTGCATCTGTTCTCCAC | -0.937
4 | TAGCTGGCTGACTTCTCCCCAC | -0.754
5 | TTTTACTGCGTCCAGACTCAGG | -1.25
6 | TAATTATCTGCTGACACACAGC | -0.776
7 | TGGATTTCTCGTGCATCTGTTC | -1.45
8 | TTCACTTTCATAGTCCTCCAAG | -0.567
9 | TTGACGTAGCTGATGCAGGTGC | 0.046
10 | TTTGAGGACAGCTCTGGGCAGA | -0.516
11 | AAGTACAACACACACAGACAAG | -1.41
12 | AGTCTGTGTACTCACACTCAGA | -2.07
13 | TTGACGAAGATGAGGTAGCTGC | -0.686
14 | TAGCAATGAAGATATCAGCTGA | 0.487
15 | TTATCTGCTGACACACAGCCCA | -0.574
